From PubChem BioAssay (EPA / NIEHS)
Inconclusive results are not listed. The source made the active and inactive calls. The calls were made as follows: active = hit-call score of the fitted dose curve at least 0.9, where 1 is the maximum; inconclusive = response in the unintended direction; inactive = score below 0.9.

Molecular target: CDK2 (gene 1017) (UniProt P24941)
Test: NVS_ENZ_hCDK2: NovaScreen (NVS) Enzymatic Assay for human Cyclin-Cependent Kinase 2 (CDK2) (AID 2283144)
Method in brief: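 Cell-free recombinant human CDK2 with fluorescent substrate, product separated by electrophoretic mobility shift; 1 hr read. Primary screen at 25 uM in duplicate, actives retested in concentration-response up to 50 uM; loss of signal versus DMSO.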

Which outcome does the source give for `CCNc1nc(Cl)nc(NC(C)(C)C#N)n1` here?
The outcome was “inactive”.

How did the outcome turn out when `CCCCN(CC)c1c([N+](=O)[O-])cc(C(F)(F)F)cc1[N+](=O)[O-]` was run?
Its outcome is “inactive”.

For `CCOP(=O)(NC(C)C)Oc1ccc(SC)c(C)c1` (centres undefined), which outcome is on record?
Its outcome is “inactive”.

Molecular target: human Casein Kinase 2- alpha 2 beta 2 (CK2a2b2), CSNK2A1 (gene 1457) (UniProt P68400)
Test: NVS_ENZ_hCK2a2b2: NovaScreen (NVS) Enzymatic Assay for human Casein Kinase 2- alpha 2 beta 2 (CK2a2b2) (AID 2283147)
Experimental: (§1) NVS_ENZ_hCK2a2b2 is a biochemical, single-readout assay that uses extracted gene-proteins in a cell-free assay. Measurements were taken 1 hour after chemical dosing in a 384-well plate.NVS_ENZ_hCK2a2b2 is one of one assay component(s) measured or calculated from the NVS_ENZ_hCK2a2b2 assay. It is designed to make measurements of enzyme activity, a form of enzyme reporter, as detected with fluorescence intensity signals by Fluorescence and electrophoretic mobility shift technology.Data from the assay component NVS_ENZ_hCK2a2b2 was analyzed into 1 assay endpoint. This assay endpoint, NVS_ENZ_hCK2a2b2, was analyzed in the positive analysis fitting direction relative to DMSO as the negative control and baseline of activity. Using a type of enzyme reporter, loss-of-signal activity can be used to understand changes in the enzymatic activity as they relate to the gene CSNK2A1. Furthermore, this assay endpoint can be referred to as a primary readout, because this assay has produced multiple assay endpoints where this one serves a enzymatic activity function. To generalize the intended target to other relatable targets, this assay endpoint is annotated to the kinase intended target family, where the subfamily is serine/threonine kinase.
(§2) Binding assays used specific radioligands (tritiated, iodinated) with non-radioactive competitive displacement ligands in agonist or antagonist protocols (as indicated) and various reference compounds and inhibitors to titrate specific binding to receptors and transporters. Most enzyme assays (CYPs, kinases, phosphatases, proteases, HDACs) used recombinant protein and specific substrates (fluorescence mostly, some colorimetric and radioactive) and inhibitors, followed by a biochemical separation of substrate and product. All assays for the biochemical HTS were initially run in duplicate at a single concentration (10 uM for CYP450 assays and 25 uM for all others). Assay-chemical combinations meeting a pre-defined threshold (e.g., 30% inhibition and other criteria defined below) were then run in singleton concentration-response format with maximum concentration of 20 uM for CYPs and 50 uM for all others. Each assay was run with positive and negative controls, and concurrent controls on every plate. The follow-up (secondary) screen tested active chemical-pairs in concentration series, as well as a few additional assays not tested in the primary screen, some selected negative inactives, and several cases re-run in the concentration series for confirmatory purposes.

human Casein Kinase 2- alpha 2 beta 2 (CK2a2b2), CSNK2A1 (gene 1457), sequence (P68400 whole entry, looked up): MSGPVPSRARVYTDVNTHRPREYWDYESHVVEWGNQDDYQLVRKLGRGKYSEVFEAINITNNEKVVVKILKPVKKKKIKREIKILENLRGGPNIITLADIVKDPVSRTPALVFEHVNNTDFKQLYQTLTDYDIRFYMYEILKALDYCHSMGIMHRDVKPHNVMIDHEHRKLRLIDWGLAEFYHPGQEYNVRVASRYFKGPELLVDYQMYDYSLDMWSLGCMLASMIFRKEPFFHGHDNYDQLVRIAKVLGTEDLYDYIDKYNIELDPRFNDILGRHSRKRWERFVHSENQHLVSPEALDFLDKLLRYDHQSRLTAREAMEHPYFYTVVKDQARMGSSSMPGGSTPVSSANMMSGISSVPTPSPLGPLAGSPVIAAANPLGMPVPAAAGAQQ

`CC(Oc1cccc(Cl)c1)C(=O)O` (centres undefined) was tested. Which AC50 did it give?
Its AC50 is 15 µM (active).

For `CCC(=O)Nc1ccc(Cl)c(Cl)c1`, which AC50 is on record?
Its AC50 is 1.66 µM (active).

For `CCOP(=S)(Oc1cnc(C(C)(C)C)nc1)OC(C)C` (centres undefined), which outcome is on record?
Its outcome is “inactive”.

Molecular target: human Dual Specificity Protein Phosphatase 3 (DUSP3), DUSP3 (gene 1845) (UniProt P51452)
Test: NVS_ENZ_hDUSP3: NovaScreen (NVS) Enzymatic Assay for human Dual Specificity Protein Phosphatase 3 (DUSP3) (AID 2283152);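 also: phosphatase activity of recombinant human DUSP3 on a fluorogenic substrate without cells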
Method in brief: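 Cell-free assay with recombinant human DUSP3 and fluorogenic substrate, read by fluorescence intensity. Primary screen ran duplicate at 25 uM; actives followed up in concentration series; loss of signal versus DMSO scored.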

human Dual Specificity Protein Phosphatase 3 (DUSP3), DUSP3 (gene 1845), sequence (P51452 whole entry, looked up): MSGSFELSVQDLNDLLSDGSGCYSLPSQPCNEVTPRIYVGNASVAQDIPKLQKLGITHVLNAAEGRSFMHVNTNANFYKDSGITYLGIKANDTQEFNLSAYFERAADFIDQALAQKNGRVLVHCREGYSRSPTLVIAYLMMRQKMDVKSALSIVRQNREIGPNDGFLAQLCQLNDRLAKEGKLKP

Which outcome does the source give for `CCCCOC(=O)[C@@H](C)Oc1ccc(Oc2ccc(C#N)cc2F)cc1` here?
The outcome was “inactive”.

Which outcome does the source give for `CCCOCC(=Nc1ccc(Cl)cc1C(F)(F)F)n1ccnc1` here?
The outcome was “inactive”.

Which outcome does the source give for `C=C(C)[C@H]1Cc2c(ccc3c2O[C@@H]2COc4cc(OC)c(OC)cc4[C@@H]2C3=O)O1` here?
The outcome was “inactive”.

Molecular target: human Elastase, ELANE (gene 1991) (UniProt P08246)
Test: NVS_ENZ_hElastase: NovaScreen (NVS) Enzymatic Assay for human Elastase (AID 2283153)
Method in brief: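 Cell-free elastase from human neutrophils, 1.5 h after dosing, activity read by absorbance. Primary screen in duplicate at 25 uM; hits (e.g., 30% inhibition) rerun in singleton concentration-response up to 50 uM, fitted versus DMSO.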

human Elastase, ELANE (gene 1991), sequence (P08246 whole entry, looked up): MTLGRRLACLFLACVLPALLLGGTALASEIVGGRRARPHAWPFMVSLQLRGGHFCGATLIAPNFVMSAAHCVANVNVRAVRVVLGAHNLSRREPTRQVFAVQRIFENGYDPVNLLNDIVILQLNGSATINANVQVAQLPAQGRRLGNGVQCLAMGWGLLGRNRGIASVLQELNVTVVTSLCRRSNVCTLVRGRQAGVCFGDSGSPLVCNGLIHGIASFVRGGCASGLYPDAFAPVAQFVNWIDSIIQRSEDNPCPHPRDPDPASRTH

How did the outcome turn out when `CCOP(=S)(OCC)Oc1cc(C)nc(C(C)C)n1` was run?
The outcome was “inactive”.

For `CCCSP(=O)(OCC)Oc1ccc(Br)cc1Cl` (centres undefined), which AC50 is on record?
Its AC50 is 25 µM (active).

How did the outcome turn out when `CCOP(=O)(OCC)Oc1cc(C)nc(C(C)C)n1` was run?
The outcome was “inactive”.

Molecular target: human Ephrin type-B Receptor 1 (EphB1), EPHB1 (gene 2047) (UniProt P54762)
Test: NVS_ENZ_hEphB1: NovaScreen (NVS) Enzymatic Assay for human Ephrin type-B Receptor 1 (EphB1) (AID 2283154)
Experimental: as §1, with “NVS_ENZ_hEphB1” for “NVS_ENZ_hCK2a2b2”, “plate.NVS_ENZ_hEphB1” for “plate.NVS_ENZ_hCK2a2b2”, “NVS_ENZ_hEphB1,” for “NVS_ENZ_hCK2a2b2,”, “EPHB1.” for “CSNK2A1.”, “receptor tyrosine” for “serine/threonine”
as §2, with “Assay-chemical combinations meeting a pre-defined threshold (e.g., 30% inhibition and other criteria defined below) were then run in singleton concentration-response format with maximum concentration of 20 uM for CYPs and 50 uM for all others.” left out

human Ephrin type-B Receptor 1 (EphB1), EPHB1 (gene 2047), sequence (P54762 whole entry, looked up): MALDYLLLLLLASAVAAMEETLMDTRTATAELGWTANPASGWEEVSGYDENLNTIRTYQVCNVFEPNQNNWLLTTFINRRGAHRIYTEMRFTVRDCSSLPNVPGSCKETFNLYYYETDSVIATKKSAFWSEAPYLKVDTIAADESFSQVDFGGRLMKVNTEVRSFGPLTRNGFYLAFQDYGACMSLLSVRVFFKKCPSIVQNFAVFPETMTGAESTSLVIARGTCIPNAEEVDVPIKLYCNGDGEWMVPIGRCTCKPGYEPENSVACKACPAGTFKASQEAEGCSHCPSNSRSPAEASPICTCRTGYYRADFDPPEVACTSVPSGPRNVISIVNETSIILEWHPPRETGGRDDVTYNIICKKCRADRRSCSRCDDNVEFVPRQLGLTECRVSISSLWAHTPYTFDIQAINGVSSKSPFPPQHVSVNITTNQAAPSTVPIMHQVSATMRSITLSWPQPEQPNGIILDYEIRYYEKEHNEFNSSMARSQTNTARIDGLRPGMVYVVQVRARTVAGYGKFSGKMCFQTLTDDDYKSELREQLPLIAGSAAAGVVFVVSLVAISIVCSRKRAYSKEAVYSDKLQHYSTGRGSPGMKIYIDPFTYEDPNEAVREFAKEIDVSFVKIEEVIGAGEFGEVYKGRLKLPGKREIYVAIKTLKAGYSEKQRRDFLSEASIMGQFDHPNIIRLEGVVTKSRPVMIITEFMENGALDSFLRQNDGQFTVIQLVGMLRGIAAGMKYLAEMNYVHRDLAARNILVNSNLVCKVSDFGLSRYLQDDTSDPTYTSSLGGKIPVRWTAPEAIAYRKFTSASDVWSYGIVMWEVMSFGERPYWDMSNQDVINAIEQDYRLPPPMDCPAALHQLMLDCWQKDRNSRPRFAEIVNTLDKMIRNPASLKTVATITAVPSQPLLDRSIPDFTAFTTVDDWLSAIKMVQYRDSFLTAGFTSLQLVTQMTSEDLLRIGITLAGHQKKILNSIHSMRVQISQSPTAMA

Which outcome does the source give for `CCOP(=S)(OCC)OC(Cl)C(Cl)(Cl)Cl` (centres undefined) here?
Its outcome is “inactive”.

Which outcome does the source give for `COP(=O)(OC)C(O)C(Cl)(Cl)Cl` (centres undefined) here?
Its outcome is “inactive”.

For `CCCSP(=O)(OCC)Oc1ccc(Br)cc1Cl` (centres undefined), which outcome is on record?
Its outcome is “inactive”.

For `CCCCSP(=O)(SCCCC)SCCCC`, which outcome is on record?
The outcome was “inactive”.

Which outcome does the source give for `CNC(=O)Oc1cccc2c1OC(C)(C)O2` here?
Its outcome is “inactive”.

With `CCc1cccc(C)c1N(C(=O)CCl)C(C)COC` (centres undefined) as the compound, how does the outcome read?
The outcome was “inactive”.

How did the outcome turn out when `CC(COc1ccc(Oc2ccccc2)cc1)Oc1ccccn1` (centres undefined) was run?
The outcome was “inactive”.
